Measurements reported in PubChem BioAssay (NCATS).
“And” between values parts separate entries of the source, which are not always exact repeats. Equal entries are not always repeated. Records with an inconclusive call do not appear. The source made the active and inactive calls. Unless noted, the call rests on the fitted dose curve; in most records, active means well fitted curve in the direction sought with a large enough effect in the repeat runs; inconclusive means weak or mixed curves; inactive means no such curve, though single readings can be large; an effect the other way counts as inactive or inconclusive.

How the values were obtained:
[1] = qHTS assay for small molecule antagonists of peroxisome proliferator-activated receptor delta signaling (AID 588535; active means well fitted inhibition curve with a large enough effect in the signal ratio, with a control signal flat, not every such curve was filed as active; the % refers to the signal ratio;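 on max response: cells co-treated with a PPAR-delta agonist as stimulator during compound exposure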); settings: HEK293T PPARd-UAS-bla, beta-lactamase FRET ratio, 18 h; 460 nm channel
Summary of the method: (§1)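 GeneBLAzer PPAR-delta-UAS-bla HEK293T cells in medium with 2% charcoal/dextran FBS were preincubated 5 hrs at 37 C, then given compounds, incubated 18 hrs at 37 C, and read by CCF4 beta-lactamase fluorescence; IC50 from Hill fits.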

[2] = target: Peroxisome proliferator-activated receptor delta (Homo sapiens) (UniProt Q03181); assay: as above
Summary of the method: as §1

[3] = target: Peroxisome proliferator-activated receptor gamma (Homo sapiens) (UniProt P37231); assay: qHTS assay for small molecule agonists of peroxisome proliferator-activated receptor gamma signaling (AID 588536; active means well fitted curve in the direction sought with a large enough effect in the signal ratio, with a control signal flat, not every such curve was filed as active; the % refers to the signal ratio;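 further: 0% = DMSO basal wells and 100% = rosiglitazone at 2 µM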)
Summary of the method: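 Ratiometric blue/green fluorescence (405 nm excitation; 460 and 530 nm emission) from CCF4-loaded HEK293 reporter cells serves as signal. Exposure to test compounds lasts 16 h at 37 C in medium containing 1% charcoal/dextran-treated serum.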

[4] = target: Vitamin D3 receptor (Homo sapiens) (UniProt P11473); assay: qHTS assay for small molecule antagonists of vitamin D receptor signaling (AID 588541; calls by dose curve;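 further: receptor activated by calcitriol during compound treatment; series mostly up to about 77 µM; on the % scale 0 is the no-effect control and ±100 the full control effect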)
Summary of the method: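 VDR-UAS-bla HEK293T cells (2000/well, 2% charcoal-stripped FBS) were treated with titrated compounds plus 1-alpha,25-dihydroxyvitamin D3 (50 nM or 3 nM final) for 16 h at 37 C. CCF4 beta-lactamase fluorescence was read; Hill fits gave IC50.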

[5] = target: Vitamin D3 receptor (Homo sapiens) (UniProt P11473); assay: qHTS assay for small molecule agonists of vitamin D receptor signaling (AID 588543; calls by dose curve;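 further: 0% = DMSO basal and 100% = reference agonist control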)
Summary of the method: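 β-lactamase reporter, VDR-UAS-bla HEK293T, agonist mode. Cells plated 5 h at 37 °C, compound titration 16 h at 37 °C, CCF4 dye 2 h RT, ratio 460/530 nm. Hill fit → EC50, efficacy vs 50 nM 1α,25-(OH)2D3.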

[6] = target: Thyroid hormone receptor beta (Homo sapiens) (UniProt P10828); assay: qHTS assay for small molecule agonists of thyroid hormone receptor beta signaling (AID 588545; calls by dose curve;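 further: 0% = DMSO only and 100% = 10 nM T3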)
Summary of the method: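 Stimulation of a TR-driven beta-lactamase reporter was quantified in GripTite HEK 293 cells. Compound series ran for 18 hrs; curves were normalized to T3 and DMSO controls and fitted to yield EC50.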

[7] = qHTS assay for small molecule activators of the p53 signaling pathway (AID 651743; active means well fitted activation curve with a large enough effect in the signal ratio, not every such curve was filed as active; the % refers to the signal ratio; further: series mostly up to about 92 µM; % of control where 0% means no effect); settings: HCT-116 p53RE-bla, beta-lactamase FRET ratio, 16 h; activation: stronger effect = higher value
Summary of the method: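 p53RE-bla HCT-116 cells with a stably integrated beta-lactamase reporter under p53 response elements were plated, rested 5 hours at 37 C/5% CO2, then exposed to compounds in DMSO for 16 hours at 37 C. LiveBLAzer B/G FRET substrate was read after 2 hours at room temperature.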

[8] = target: Peroxisome proliferator-activated receptor alpha (Homo sapiens) (UniProt Q07869); assay: qHTS assay for small molecule agonists of the peroxisome proliferator-activated receptor alpha (PPARalpha) signaling pathway (AID 651778; active means well fitted curve in the direction sought with a large enough effect; an effect the other way counts as inactive or inconclusive; further: % of control where 0% means no effect); settings: PathHunter PPARalpha complementation, chemiluminescence, 6 h; stronger effect = higher value
Summary of the method: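 Cells plated at 2,000/well and held overnight at 37 C, 5% CO2, then compound added by pin tool for 6 hr; after PathHunter detection reagent and 60 min at room temperature, chemiluminescence from enzyme complementation was read.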

[9] = qHTS assay for small molecule agonists of the antioxidant response element (ARE) signaling pathway measured by Nrf2-dependant transcriptional activity (AID 720636);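 further: HepG2 cells with an ARE-driven luciferase reporter; % of control where 0% means no effect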
Summary of the method: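 Reporter gene assay, HepG2 ARE-luc: 16 hr compound, 37 C, 5% CO2; read-out luciferase luminescence.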

[10] = qHTS assay for small molecule agonists of the antioxidant response element (ARE) signaling pathway measured by Nrf2-dependant transcriptional activity - cell viability counter screen (AID 720653); settings: ARE-bla HepG2 viability, CellTiter-Glo ATP luminescence, 16 h; stronger effect = lower value; further: on the % scale 0 is the no-effect control and ±100 the full control effect
Summary of the method: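 ARE-bla HepG2 cells (2,000/well) rested 5 hrs at 37C/5% CO2, then exposed to compounds in DMSO for 16 hrs. Viability was read in the same wells as intracellular ATP by luminescence, 30 min at room temperature after reagent addition.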

[11] = qHTS assay for small molecule agonists of retinoid X receptor alpha signaling (AID 588544); settings: HEK293T RXRa-UAS-bla, beta-lactamase reporter, 18 h; 530 nm emission
[12] = qHTS assay for small molecule antagonists of retinoid X receptor alpha signaling (AID 588546; active means well fitted inhibition curve with a large enough effect in the signal ratio, with a control signal flat, not every such curve was filed as active; the % refers to the signal ratio;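 further: cells stimulated with 9-cis-retinoic acid as agonist; on the % scale 0 is the no-effect control and ±100 the full control effect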); settings: HEK293T RXRa-UAS-bla, beta-lactamase ratio, antagonist mode; measured here: W530 green channel, cytotoxicity proxy
Summary of the method: (§2)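 Beta-lactamase reporter inhibition, read as CCF4 fluorescence ratio (ex 405, em 460/530 nm) after 2 h at RT. HEK293T UAS-bla cells, 2500/well, were stimulated with 9-cis-RA at 500 or 100 nM final alongside test compound for 18 h at 37 C.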

[13] = target: Retinoic acid receptor RXR-alpha (Homo sapiens) (UniProt P19793); assay: as above; settings: HEK293T RXRa-UAS-bla, beta-lactamase ratio, antagonist mode
Summary of the method: as §2

[14] = qHTS assay for small molecule activators of the nuclear factor-kappa B (NF-kB) signaling pathway (AID 651749; active means well fitted activation curve with a large enough effect in the signal ratio; the % refers to the signal ratio; further: series mostly up to about 77 µM; % of control where 0% means no effect); settings: NF-kB-bla ME-180 cells, beta-lactamase FRET ratio, 16 h; activation: stronger effect = higher value
Summary of the method: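 ME-180 cells stably carrying a beta-lactamase reporter under an NF-kB response element were exposed to compound or DMSO vehicle for 16 hr at 37C, 5% CO2. Pathway activation was read by FRET, since reporter expression disrupts FRET.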

[15] = qHTS assay for cell viability of the p53RE-bla HCT-116 cell line (AID 743292; active means well fitted curve in the direction sought with a large enough effect; an effect the other way counts as inactive or inconclusive; further: on the % scale 0 is the no-effect control and ±100 the full control effect; nearly all actives have a fitted effect of over 55% in size)
Summary of the method: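 Readout: CellTiter-Glo luminescence after 30 min RT. Treatment: compounds in DMSO, 16 h, 37 C. Cells: CellSensor p53RE-bla HCT-116, 4,000/well, preincubated 5 h.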

[16] = target: Nuclear receptor subfamily 1 group I member 2 (Rattus norvegicus) (UniProt Q9R1A7); assay: qHTS assay for small molecule activators of the rat pregnane X receptor (rPXR) signaling pathway (AID 651751; call rule not given here; further: 0% is about no effect); settings: rPXR reporter cells, luciferase (One-Glo), 24 h
[17] = qHTS assay for small molecule agonists of the antioxidant response element (ARE) signaling pathway (AID 651741; active means well fitted activation curve with a large enough effect in the signal ratio; the % refers to the signal ratio; further: % of control where 0% means no effect)
Summary of the method: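 ARE-bla HepG2 cells (beta-lactamase reporter under ARE control) were plated at 2,000 cells/well, preincubated 5 h at 37 C/5% CO2, then treated with DMSO-dissolved compounds for 16 h at 37 C; LiveBLAzer B/G FRET substrate added, fluorescence read after 2 h at room temperature.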

Retinoic acid receptor RXR-alpha (Homo sapiens), sequence (P19793 whole entry, looked up): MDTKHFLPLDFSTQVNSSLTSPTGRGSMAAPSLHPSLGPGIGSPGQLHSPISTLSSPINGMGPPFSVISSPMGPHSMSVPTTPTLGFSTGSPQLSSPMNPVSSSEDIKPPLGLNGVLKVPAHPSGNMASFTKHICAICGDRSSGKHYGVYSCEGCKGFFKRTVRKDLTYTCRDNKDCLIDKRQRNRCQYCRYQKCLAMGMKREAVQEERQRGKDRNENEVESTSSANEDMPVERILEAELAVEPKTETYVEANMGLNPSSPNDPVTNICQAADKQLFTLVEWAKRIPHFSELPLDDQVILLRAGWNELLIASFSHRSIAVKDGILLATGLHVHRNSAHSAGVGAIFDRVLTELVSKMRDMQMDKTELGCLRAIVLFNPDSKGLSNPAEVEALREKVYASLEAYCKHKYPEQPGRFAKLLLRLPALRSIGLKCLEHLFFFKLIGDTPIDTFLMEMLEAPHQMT
Vitamin D3 receptor (Homo sapiens), sequence (P11473 whole entry, looked up): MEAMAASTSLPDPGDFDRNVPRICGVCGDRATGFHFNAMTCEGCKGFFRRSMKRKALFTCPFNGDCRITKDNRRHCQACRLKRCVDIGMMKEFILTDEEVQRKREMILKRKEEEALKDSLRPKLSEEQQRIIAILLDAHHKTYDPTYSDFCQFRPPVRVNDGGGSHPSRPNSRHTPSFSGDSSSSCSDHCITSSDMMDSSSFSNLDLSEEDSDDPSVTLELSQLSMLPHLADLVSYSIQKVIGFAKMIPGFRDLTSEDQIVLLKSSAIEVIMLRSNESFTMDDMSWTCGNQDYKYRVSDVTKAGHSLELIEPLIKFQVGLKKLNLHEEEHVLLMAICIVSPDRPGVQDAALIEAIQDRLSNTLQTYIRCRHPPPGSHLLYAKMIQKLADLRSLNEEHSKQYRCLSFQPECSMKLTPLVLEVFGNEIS
Peroxisome proliferator-activated receptor delta (Homo sapiens), sequence (Q03181 whole entry, looked up): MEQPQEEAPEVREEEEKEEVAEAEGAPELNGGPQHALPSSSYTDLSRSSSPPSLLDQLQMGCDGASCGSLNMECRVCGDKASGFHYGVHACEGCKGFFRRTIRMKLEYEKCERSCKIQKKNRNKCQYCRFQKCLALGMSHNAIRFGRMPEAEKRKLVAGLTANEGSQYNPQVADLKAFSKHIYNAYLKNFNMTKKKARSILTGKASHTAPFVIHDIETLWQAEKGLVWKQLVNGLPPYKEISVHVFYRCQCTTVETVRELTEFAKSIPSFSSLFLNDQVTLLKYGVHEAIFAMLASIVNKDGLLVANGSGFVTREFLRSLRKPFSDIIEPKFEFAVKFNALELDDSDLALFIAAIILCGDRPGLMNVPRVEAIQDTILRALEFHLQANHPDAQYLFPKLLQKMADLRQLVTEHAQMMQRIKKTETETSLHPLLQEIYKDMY
Peroxisome proliferator-activated receptor gamma (Homo sapiens), sequence (P37231 whole entry, looked up): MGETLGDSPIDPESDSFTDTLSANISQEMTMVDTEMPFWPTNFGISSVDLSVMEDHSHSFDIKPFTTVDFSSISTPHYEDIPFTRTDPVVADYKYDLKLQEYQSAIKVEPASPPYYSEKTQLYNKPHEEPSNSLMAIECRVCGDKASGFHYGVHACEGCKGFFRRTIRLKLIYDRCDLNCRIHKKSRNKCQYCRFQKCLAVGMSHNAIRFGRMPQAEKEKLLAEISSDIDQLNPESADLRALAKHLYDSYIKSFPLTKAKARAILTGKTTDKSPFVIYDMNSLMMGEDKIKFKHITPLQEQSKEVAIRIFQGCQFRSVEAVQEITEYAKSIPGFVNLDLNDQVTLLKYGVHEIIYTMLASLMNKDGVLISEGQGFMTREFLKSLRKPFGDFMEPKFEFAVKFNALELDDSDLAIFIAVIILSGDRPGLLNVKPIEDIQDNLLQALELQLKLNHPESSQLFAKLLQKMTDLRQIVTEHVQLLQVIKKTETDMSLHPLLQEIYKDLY
Nuclear receptor subfamily 1 group I member 2 (Rattus norvegicus), sequence (Q9R1A7 whole entry, looked up): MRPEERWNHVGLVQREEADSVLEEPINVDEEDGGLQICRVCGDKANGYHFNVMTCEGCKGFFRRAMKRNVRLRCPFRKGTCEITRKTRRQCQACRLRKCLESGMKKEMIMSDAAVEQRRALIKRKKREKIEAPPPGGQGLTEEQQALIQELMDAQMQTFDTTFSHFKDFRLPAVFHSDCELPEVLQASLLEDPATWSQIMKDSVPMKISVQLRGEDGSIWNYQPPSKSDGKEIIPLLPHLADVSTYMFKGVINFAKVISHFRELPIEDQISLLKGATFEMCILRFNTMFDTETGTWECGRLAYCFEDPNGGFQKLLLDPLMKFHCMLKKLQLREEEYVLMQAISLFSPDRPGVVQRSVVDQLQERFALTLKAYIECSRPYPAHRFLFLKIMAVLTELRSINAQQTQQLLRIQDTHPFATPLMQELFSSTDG
Thyroid hormone receptor beta (Homo sapiens), sequence (P10828 whole entry, looked up): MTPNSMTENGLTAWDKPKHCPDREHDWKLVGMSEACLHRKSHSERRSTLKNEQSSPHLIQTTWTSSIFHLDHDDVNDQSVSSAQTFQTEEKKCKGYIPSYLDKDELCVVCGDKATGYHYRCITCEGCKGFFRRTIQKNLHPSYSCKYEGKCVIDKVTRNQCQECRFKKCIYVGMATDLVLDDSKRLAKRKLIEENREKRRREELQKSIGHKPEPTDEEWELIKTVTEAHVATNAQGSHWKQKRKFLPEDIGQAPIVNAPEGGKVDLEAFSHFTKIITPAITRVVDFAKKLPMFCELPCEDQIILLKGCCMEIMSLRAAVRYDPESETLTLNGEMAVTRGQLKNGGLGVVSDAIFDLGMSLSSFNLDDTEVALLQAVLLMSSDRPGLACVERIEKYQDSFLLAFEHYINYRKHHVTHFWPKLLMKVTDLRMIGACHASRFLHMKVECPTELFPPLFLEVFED
Peroxisome proliferator-activated receptor alpha (Homo sapiens), sequence (Q07869 whole entry, looked up): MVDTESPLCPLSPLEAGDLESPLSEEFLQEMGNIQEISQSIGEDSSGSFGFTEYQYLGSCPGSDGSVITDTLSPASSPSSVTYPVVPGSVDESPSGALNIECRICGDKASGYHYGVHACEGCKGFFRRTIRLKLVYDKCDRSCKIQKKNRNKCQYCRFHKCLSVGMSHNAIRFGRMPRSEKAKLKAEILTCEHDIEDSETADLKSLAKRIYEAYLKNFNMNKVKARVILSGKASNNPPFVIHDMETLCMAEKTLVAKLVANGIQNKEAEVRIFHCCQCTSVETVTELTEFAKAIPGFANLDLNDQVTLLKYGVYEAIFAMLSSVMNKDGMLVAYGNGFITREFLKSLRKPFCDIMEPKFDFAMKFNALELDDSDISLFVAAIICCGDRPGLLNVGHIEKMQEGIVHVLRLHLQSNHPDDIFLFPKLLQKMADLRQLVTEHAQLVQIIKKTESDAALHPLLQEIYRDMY

SMILES: CCCCSP(=O)(SCCCC)SCCCC
- max response [1]: -5.76%
- Potency [2]: inactive
- outcome [3]: inactive
- outcome [4]: inactive
- outcome [5]: inactive
- outcome [6]: inactive
- activation [7]: -2.51% (inactive)
- max response [8]: 3.39% (inactive)
- outcome [9]: inactive
- max response [10]: 12.3% (inactive)

SMILES: CNC(=O)Oc1cccc2c1OC(C)(C)O2
- max response [1]: 28.5%
- Potency [2]: inactive
- outcome [3]: inactive
- outcome [4]: inactive
- outcome [5]: inactive
- max response [11]: -5.16%
- max response [12]: -10.6%
- max response [13]: -16.4% (inactive)
- activation [7]: 0.009% (inactive)
- activation [14]: -0.841% (inactive)
- max response [8]: -1.3% (inactive)
- outcome [9]: inactive
- max response [10]: -5.36% (inactive)
- Potency [15]: inactive
- max response [16]: 2.1% (inactive)

SMILES: CC(C)(C)C(=O)C(Oc1ccc(Cl)cc1)n1cncn1 (centres undefined)
- max response [1]: -36.1% and 32.9%
- Potency [2]: inactive
- outcome [3]: inactive
- outcome [4]: inactive
- outcome [5]: inactive
- max response [11]: 16% and -16.7%
- outcome [6]: inactive
- max response [12]: 2.99% and 5.39%
- max response [13]: 0.375% (inactive) and -49.7% (inactive)
- Potency [17]: inactive
- activation [7]: -0.546% (inactive) and 1.4% (inactive)
- activation [14]: -2.3% (inactive) and -1.59% (inactive)
- max response [8]: 1.14% (inactive) and -0.0791% (inactive)
- outcome [9]: inactive
- max response [10]: 5.28% (inactive) and -3.18% (inactive)
- Potency [15]: inactive

SMILES: N#Cc1c(Cl)cccc1Cl
- max response [1]: 41.3%
- Potency [2]: inactive
- outcome [3]: inactive
- max response [11]: -4.43%
- outcome [6]: inactive
- max response [12]: -15.4%
- max response [13]: 2.12% (inactive)
- Potency [17]: inactive
- activation [7]: -3.69% (inactive)
- activation [14]: -0.285% (inactive)
- max response [8]: 0.511% (inactive)
- outcome [9]: inactive
- max response [10]: 0.251% (inactive)
- Potency [15]: inactive
- max response [16]: 2.13% (inactive)

SMILES: CNC(=O)Oc1ccccc1OC(C)C
- max response [1]: 17.8%
- Potency [2]: inactive
- outcome [3]: inactive
- outcome [4]: inactive
- outcome [5]: inactive
- max response [11]: -0.248%
- outcome [6]: inactive
- max response [12]: -6.53%
- max response [13]: -31.5% (inactive)
- Potency [17]: inactive
- activation [14]: -2.6% (inactive)
- max response [8]: 0.062% (inactive)
- outcome [9]: inactive
- max response [10]: -4.9% (inactive)
- Potency [15]: inactive
- max response [16]: -0.132% (inactive)

SMILES: CCC(=O)Nc1ccc(Cl)c(Cl)c1
- outcome [3]: inactive
- outcome [4]: inactive
- max response [11]: 4.16%
- max response [12]: -13.9%
- max response [13]: -5.6% (inactive)
- activation [7]: 4.6% (inactive)
- max response [8]: -0.456% (inactive)
- outcome [9]: inactive
- max response [10]: -7.64% (inactive)
- Potency [15]: inactive
- max response [16]: 6.65% (inactive)

SMILES: CCS(=O)CCSP(=O)(OC)OC (centres undefined)
- max response [1]: 34.5%
- Potency [2]: inactive
- outcome [3]: inactive
- outcome [4]: inactive
- outcome [5]: inactive
- max response [11]: -13.5%
- outcome [6]: inactive
- max response [12]: -0.327%
- max response [13]: 8.07% (inactive)
- Potency [17]: inactive
- activation [7]: -0.772% (inactive)
- activation [14]: -0.59% (inactive)
- max response [8]: -0.0185% (inactive)
- outcome [9]: inactive
- max response [10]: -6.55% (inactive)
- Potency [15]: inactive
- max response [16]: -2.51% (inactive)

SMILES: COP(N)(=O)SC (centres undefined)
- max response [1]: 57.3% and -26.4%
- Potency [2]: inactive
- outcome [3]: inactive
- outcome [4]: inactive
- max response [11]: -14.8% and -10.1%
- max response [12]: -17.3% and -16.5%
- max response [13]: -4.89% (inactive) and -18.9% (inactive)
- Potency [17]: inactive
- activation [7]: 0.404% (inactive) and 2.15% (inactive)
- activation [14]: 0.304% (inactive) and 1.6% (inactive)
- outcome [9]: inactive
- max response [10]: 9.18% (inactive) and -6.05% (inactive)
- Potency [15]: inactive
- max response [16]: -2.32% (inactive) and -2.07% (inactive)
